According to PubChem BioAssay (NCATS):
“And” between values parts separate entries of the source, which are not always exact repeats. Equal values may be shown once. Records with an inconclusive call do not appear. The source made the active and inactive calls. Unless noted, the call rests on the fitted dose curve; in most records, active means well fitted curve in the direction sought with a large enough effect; inconclusive means small, poorly fitted or top-dose-only effect, or another doubt; inactive means no such curve, though single readings can be large; an effect the other way counts as inactive or inconclusive.

Key:
[1] = target: Cellular tumor antigen p53 (Homo sapiens) (UniProt P04637); experiment: Primary qHTS for small molecule compounds that upregulate eGFP-tagged delta133p53alpha (in N-terminal) cells. (AID 2060322); conditions: NCI-H358 eGFP-delta133p53alpha fluorescence, 24 h; activation: active compounds read high; further: nearly all actives have a fitted effect of over 75% in size; further: potency means the concentration at half of the fitted maximal effect;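 on activation: cells pre-induced with doxycycline then dosed without doxycycline; series mostly up to about 56 µM; 0% = DMSO vehicle and 100% = reference activator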
Summary of the method: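 NCI-H358 cells pre-induced 24 h with 10 ng/ml doxycycline for eGFP-delta133p53alpha, plated dox-free and exposed 24 h at 37C to titrated compounds. Fixed, Hoechst-stained; gated GFP peak intensity by laser scanning cytometry, normalized to DMSO (0%) and 57.5 uM 5-azacytidine (100%).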

[2] = qHTS for Inhibitors of the Aldehyde Dehydrogenase Family (ALDH1A2, ALDH1A3, ALDH2, ALDH3A1) (AID 2061307); further: nearly all actives have a fitted effect of over 50% in size; on Potency: test system not described further here; potency means the concentration at half of the fitted maximal effect
[3] = target: Aldehyde dehydrogenase, mitochondrial (Homo sapiens) (UniProt P05091); experiment: qHTS for Inhibitors of the Aldehyde Dehydrogenase Family (ALDH2) Primary screen (AID 2061308);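 further: plate controls were vehicle for no effect and reference inhibitor for full effect; nearly all actives have a fitted effect of over 55% in size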
[4] = target: Retinaldehyde dehydrogenase 3 (Homo sapiens) (UniProt P47895); experiment: qHTS for Inhibitors of the Aldehyde Dehydrogenase Family (ALDH1A3) Confirmatory screens (AID 2061311); further: nearly all actives have a fitted effect of over 60% in size; further: potency means the concentration at half of the fitted maximal effect
[5] = target: Retinal dehydrogenase 2 (Homo sapiens) (UniProt O94788); experiment: qHTS for Inhibitors of the Aldehyde Dehydrogenase Family (ALDH1A2) Confirmation screens (AID 2061314); further: nearly all actives have a fitted effect of over 65% in size; further: potency means the concentration at half of the fitted maximal effect
[6] = target: Retinaldehyde dehydrogenase 3 (Homo sapiens) (UniProt P47895); experiment: qHTS for Inhibitors of the Aldehyde Dehydrogenase Family (ALDH1A3) Primary screen (AID 2061315); further: potency means the concentration at half of the fitted maximal effect
[7] = target: Aldehyde dehydrogenase 1A1 (Homo sapiens) (UniProt P00352); experiment: qHTS for Inhibitors of the Aldehyde Dehydrogenase Family (ALDH1A1) Confirmatory screens (AID 2061316); further: nearly all actives have a fitted effect of over 65% in size; further: potency means the concentration at half of the fitted maximal effect
[8] = target: Aldehyde dehydrogenase, mitochondrial (Homo sapiens) (UniProt P05091); experiment: qHTS for Inhibitors of the Aldehyde Dehydrogenase Family (ALDH2) Confirmatory screens (AID 2061303; active means well fitted inhibition curve with a large enough effect; title and protocol of this record describe different tests; further: on the % scale 0 is the no-effect control and ±100 the full control effect; nearly all actives have a fitted effect of over 45% in size)
[9] = target: Retinaldehyde dehydrogenase 3 (Homo sapiens) (UniProt P47895); experiment: qHTS for Inhibitors of the Aldehyde Dehydrogenase Family (ALDH1A3) Validation screen (AID 2061312); further: nearly all actives have a fitted effect of over 45% in size; further: potency means the concentration at half of the fitted maximal effect
[10] = BET inhibitor-based combinations targeting novel dependencies in MECOM-rearranged (r) AML: OCI-AML3 cell line (AID 2202232); conditions: Potency: OCI-AML3 viability; further: nearly all actives have a fitted effect of over 35% in size; further: potency means the concentration at half of the fitted maximal effect
Summary of the method: (§1)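 Luminescent ATP readout (CellTiter-Glo) after 48 hr drug exposure gives viability. Curves span 11 concentrations and are normalized to DMSO and empty wells. Activity is reported as area under the curve and its Z-transform within each cell line.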

[11] = BET inhibitor-based combinations targeting novel dependencies in MECOM-rearranged (r) AML: MV-4-11 cell line (AID 2202233); further: potency means the concentration at half of the fitted maximal effect; nearly all actives have a fitted effect of over 45% in size
Summary of the method: (§2)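 Luminescent ATP readout (CellTiter-Glo, 15 min at room temperature) after 48 hr drug exposure gave viability. Dose-response curves, normalized to DMSO and empty-well controls, were summarized as area under the curve and its mean-centred Z-score.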

[12] = BET inhibitor-based combinations targeting novel dependencies in MECOM-rearranged (r) AML: UCSD-AML1 cell line (AID 2202235);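 further: series mostly up to about 46 µM; plate controls were DMSO vehicle wells for no effect and blank wells for full effect; nearly all actives have a fitted effect of over 40% in size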
Summary of the method: as §2

[13] = BET inhibitor-based combinations targeting novel dependencies in MECOM-rearranged (r) AML: SET-2 cell line (AID 2202231); conditions: SET-2 AML cells viability, CellTiter-Glo luminescence, 48 h; viability: active compounds read low, concentration not given here; further: potency means the concentration at half of the fitted maximal effect; nearly all actives have a fitted effect of over 35% in size
Summary of the method: as §1

[14] = BET inhibitor-based combinations targeting novel dependencies in MECOM-rearranged (r) AML: HNT-34 cell line (AID 2202234); further: nearly all actives have a fitted effect of over 35% in size; further: potency means the concentration at half of the fitted maximal effect
Summary of the method: as §2

[15] = BET inhibitor-based combinations targeting novel dependencies in MECOM-rearranged (r) AML: AML-191 cell line (AID 2202236; further: nearly all actives have a fitted effect of over 35% in size; further: potency means the concentration at half of the fitted maximal effect)
Summary of the method: as §1

[16] = BET inhibitor-based combinations targeting novel dependencies in MECOM-rearranged (r) AML: AML-194 cell line (AID 2202237; further: nearly all actives have a fitted effect of over 40% in size; further: potency means the concentration at half of the fitted maximal effect)
Summary of the method: as §1

Cellular tumor antigen p53 (Homo sapiens), sequence (P04637 whole entry, looked up): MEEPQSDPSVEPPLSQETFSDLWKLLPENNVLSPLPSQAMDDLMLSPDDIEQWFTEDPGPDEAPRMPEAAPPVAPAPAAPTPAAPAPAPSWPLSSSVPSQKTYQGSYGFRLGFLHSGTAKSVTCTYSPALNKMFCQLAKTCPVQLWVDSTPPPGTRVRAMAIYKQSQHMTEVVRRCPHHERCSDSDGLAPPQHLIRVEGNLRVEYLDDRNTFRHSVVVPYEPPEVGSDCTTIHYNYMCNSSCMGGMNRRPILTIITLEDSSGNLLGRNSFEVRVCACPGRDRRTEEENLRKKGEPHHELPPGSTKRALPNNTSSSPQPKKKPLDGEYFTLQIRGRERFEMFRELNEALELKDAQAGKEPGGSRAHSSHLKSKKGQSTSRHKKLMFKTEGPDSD

CCN(Cc1cc(Nc2nc(C)cn3c(-c4cn[nH]c4)cnc23)sn1)C(C)(C)CO
inactive: Potency [2] | Potency [3] | Potency [6]
active: Potency [1] 16.9 µM | Potency [4] 12.7 µM | Potency [5] 31.8 µM

Cc1onc(-c2ccccc2)c1C(=O)N[C@@H]1C(=O)N2[C@@H]1SC(C)(C)[C@@H]2C(=O)O
inactive: activation [1] -0.333% and 17% | Potency [2] | Potency [3] | Potency [6]

COc1ccc2c(OC)c3ccoc3nc2c1OC
inactive: activation [1] -3.05% | Potency [3]
active: Potency [2] 28.2 µM | Potency [4] 4 µM | Potency [5] 0.896 µM | Potency [7] 2.83 µM

O=C(O)c1cc(O[C@@H]2O[C@H](CO[C@@H]3OC[C@@H](O)[C@H](O)[C@H]3O)[C@@H](O)[C@H](O)[C@H]2O)c2ccccc2c1O
inactive: activation [1] 9.92% | Potency [8]
active: Potency [4] 1.38 µM | Potency [5] 2.46 µM | Potency [6] 2.82 µM | Potency [7] 0.693 µM

CC[C@@H](Nc1c(Nc2cccc(C(=O)N(C)C)c2O)c(=O)c1=O)c1cc(C(C)C)co1
inactive: activation [1] -2.39% | Potency [3] | Potency [9] | Potency [5] | Potency [7]
active: Potency [2] 5.62 µM and 7.08 µM

CN(C)c1cccc(Oc2cnc(Nc3cccc(O)c3)nc2)c1
inactive: activation [1] 2.86% | Potency [8]
active: Potency [9] 8.91 µM

C=C1C(O)CCC2(C)CC3(OC)OC(=O)C(C)=C3CC12 (stereo not given)
inactive: activation [1] -6.87% | Potency [8] | Potency [6]

N#Cc1ccc2[nH]cc(CCCCN3CCN(c4ccc5oc(C(N)=O)cc5c4)CC3)c2c1
active: Potency [2] 2.24 µM | Potency [4] 15.8 µM | Potency [5] 15.8 µM
inactive: activation [1] 11.5% | Potency [3] | Potency [9] | Potency [6]

COc1ccc2c(c1)O[C@H](O[C@@H]1O[C@H](CO)[C@@H](O)[C@H](O)[C@H]1O)C(=O)N2
active: Potency [4] 13.9 µM | Potency [6] 6.31 µM
inactive: activation [1] -12.5% | Potency [2] | Potency [3]

COC(=O)C1=CO[C@@H](O[C@@H]2O[C@H](COC(=O)/C=C/c3cc(OC)c(O)c(OC)c3)[C@@H](O)[C@H](O)[C@H]2O)[C@@H]2C(CO)=CC[C@H]12
inactive: activation [1] -16.8% | Potency [2] | Potency [3]

Cc1cc(Nc2ccc(NC(=O)c3ccc(Nc4ccnc5ccccc45)cc3)cc2)nc(N)n1
active: Potency [1] 10.9 µM
inactive: Potency [2] | Potency [3] | Potency [9] | Potency [6]

COCC(=O)NC/C=C/c1ccc2ncnc(Nc3ccc(Oc4ccc(C)nc4)c(C)c3)c2c1
inactive: activation [1] 0% | Potency [3] | Potency [4] | Potency [5] | Potency [6]
active: Potency [2] 7.12 µM

S=C(NCc1ccc2c(c1)OCO2)N1CCN(c2ncnc3c2oc2ccccc23)CC1
inactive: activation [1] 8.81% and -14.3% | Potency [3] | Potency [9] | Potency [6] | Potency [7] | Potency [12]
active: Potency [2] 1.58 µM | Potency [5] 11.3 µM | Potency [10] 2.95 µM | Potency [11] 16.6 µM

O=C(NCC(=O)N1CCCC1)Nc1ccc2ccccc2c1
active: Potency [2] 5.04 µM | Potency [4] 1.01 µM | Potency [9] 3.55 µM | Potency [6] 2.82 µM | Potency [7] 7.98 µM
inactive: activation [1] -2.86% | Potency [3]

O=C(c1c(F)ccc(NS(=O)(=O)N2CC[C@@H](F)C2)c1F)c1c[nH]c2ncc(-c3cnc(C4CC4)nc3)cc12
inactive: activation [1] 17% | Potency [3] | Potency [5] | Potency [6]
active: Potency [2] 22.4 µM | Potency [13] 16.6 µM | Potency [11] 18.6 µM | Potency [14] 5.9 µM

O=C(C1OC1/C=C/c1ccc2c(c1)OCO2)N1CCCCC1 (stereo not given)
inactive: activation [1] -6.11% | Potency [2] | Potency [3] | Potency [5]

CC(=O)N[C@@H](CC(=O)O)C(=O)N[C@@H](CCC(=O)O)C(=O)N[C@H](C(=O)N[C@@H](CC(=O)O)C(=O)Nc1ccc2c(C)cc(=O)oc2c1)C(C)C
inactive: Potency [2] | Potency [3] | Potency [6]
active: Potency [1] 13.5 µM

C=CC(=O)N1CCN(C(=O)CNc2cc(I)c(Cl)cc2O)CC1
inactive: activation [1] 8.59% | Potency [3]
active: Potency [2] 2.25 µM | Potency [4] 1.79 µM | Potency [9] 7.08 µM | Potency [5] 28.3 µM | Potency [6] 2.82 µM | Potency [7] 2.83 µM

Cc1cc(C)c2c(c1)C(N(Cc1cc(C(F)(F)F)cc(C(F)(F)F)c1)c1nnn(C)n1)CCCN2CC1CCC(C(=O)O)CC1 (stereo not given)
inactive: activation [1] 26.7% | Potency [2] | Potency [3]
active: Potency [9] 2.82 µM | Potency [5] 20.1 µM

O=C(NCCCCCCCCNC(=O)C(Cl)Cl)C(Cl)Cl
inactive: activation [1] -0.333%
active: Potency [2] 8.91 µM

COc1cccc(CNC(=O)Nc2nc(-c3ccncc3)cs2)c1
active: Potency [2] 2.01 µM | Potency [5] 5.65 µM
inactive: activation [1] -8.04% | Potency [3] | Potency [6]

Nc1cccc(CNC(=O)c2ccc(Oc3ccc(OCc4cccc(F)c4)cc3)nc2)c1
inactive: activation [1] -6.68% | Potency [8] | Potency [9] | Potency [5] | Potency [6]

O=C(O)c1cc(C(F)(F)F)ccc1N1CC[C@H](OCc2ccccn2)C1
inactive: activation [1] -17% | Potency [2] | Potency [3] | Potency [4] | Potency [6] | Potency [7]

NC(=Nc1ccc(CCNCc2cccc(Cl)c2)cc1)c1cccs1
inactive: activation [1] -11.9% | Potency [2] | Potency [3] | Potency [6]

COc1ccc(CCO[C@@H]2O[C@H](CO[C@H]3OC[C@](O)(CO)[C@H]3O)[C@@H](OC(=O)/C=C/c3ccc(O)c(O)c3)[C@H](O[C@@H]3O[C@@H](C)[C@H](O)[C@@H](O)[C@H]3O)[C@H]2O)cc1OC
inactive: activation [1] 16% | Potency [2] | Potency [3] | Potency [5]

CC(O)CCC1C(CO[C@@H]2O[C@H](CO)[C@@H](O)[C@H](O)[C@H]2O)CC(O)CC1(C)C (stereo not given in full)
active: Potency [4] 3.92 µM | Potency [6] 6.31 µM
inactive: activation [1] 5.34% | Potency [2] | Potency [3] | Potency [5]

COc1ccc(CNC(=O)Nc2ncc([N+](=O)[O-])s2)cc1
active: Potency [1] 33.8 µM | Potency [2] 3.16 µM | Potency [4] 14.2 µM | Potency [5] 12.7 µM | Potency [11] 18.6 µM | Potency [14] 20.9 µM | Potency [15] 23.5 µM | Potency [16] 26.3 µM
inactive: Potency [3] | Potency [6]

O=C(NNc1ccccc1)c1ccncc1
inactive: Potency [10] | Potency [14] | Potency [12] | Potency [15] | Potency [16]

OC[C@H]1O[C@@H](OCc2ccccc2)[C@H](O)[C@@H](O)[C@@H]1O
inactive: activation [1] -9.16% | Potency [3]
